# Ba CapD inh: blocks the Bacillus anthracis CapD enzyme | AID 492967 | 140,000 tested, 0.23% active | z-score (no concentration beside the values) | purified CapD enzyme, fluorescence intensity read-out; hits give low values; in the data active = z-score mostly below about -2.9, no sharp cut-off; inactive = mostly above about -1.9
# The depositor's hits bear a star. Many of the other results were omitted from the sample, so hits are more common in it than they were.
SMILES,Ba CapD inh
O=C1NC(=S)N(c2ccccc2)C(=O)/C1=C/C=C/c1ccco1,-1.01
O=C1CC(=O)c2c1cccc2[N+](=O)[O-],-2.21
Cc1cccn2c(=O)c3cc(C(=O)NCCN4CCOCC4)c(=N)n(C(C)C)c3nc12,75.4
CC1CCCC(C)N1C(=O)C1CC(c2ccccc2F)=NO1 (configuration not stated),-0.235
CCN(CC)c1c2c(nc3nncn13)CCC2,-2.4
CCOC(=O)c1c[nH]c2ccccc2c1=O,-0.28
CCOc1ccc(/C=C2/C(=O)N(C)C(=S)N2CC(=O)OC)c(OCC)c1,0.29
CCOC(=O)C1=C(C)NC2=C(C(=O)C(C(=O)OCC)C(c3ccccc3OC)C2)C1c1ccc(O)c(OC)c1 (configuration not stated),0.4
O=C(c1ccc(F)cc1)c1cc2ccc(O)cc2oc1=O,-6.37*
COc1ccccc1-c1oc2cc(Cl)ccc2c(=O)c1O,8.3
CC(C)CS(=O)(=O)C1=NN2C(=N)/C(=C\c3ccco3)C(=O)N=C2S1,-4.13*
CC(=O)N1CCc2cc(Br)cc(S(=O)(=O)N3CCCC3)c21,-0.795
CC(C)(C)C1(C)OC(=O)C(=Cc2ccc(Br)o2)C(=O)O1 (configuration not stated),-5.07*
COc1ccc(NC(=O)CCCN2C(=O)/C(=C\c3ccco3)SC2=S)cc1,-0.315
Cc1c(C#N)c(O)n(CCO)c(=O)c1N=Nc1cccc(C(=O)O)c1,-8.28*
COc1ccc(/C=C(\C#N)C(N)=O)cc1OC,-2.29
COc1ccc(CNC(=O)c2c(-c3ccccc3Cl)noc2C)cc1Cl,-0.555
COc1cc(Br)cc(C=NCc2cccc(C(F)(F)F)c2)c1O,-0.625
CC(=O)Nc1ccc(NC(=O)c2ccccc2C(=O)O)cc1,-0.145
CCOC(=O)C1CCCN(C(=O)c2sc3ncnc(N4CCc5ccccc5C4)c3c2C)C1 (configuration not stated),-0.16
O=C(N/N=C/c1cccc(Br)c1)C1C(c2ccccc2)C(C(=O)N2CCOCC2)C1c1ccccc1 (configuration not stated),0.015
CC(=O)Nc1ccc([N+](=O)[O-])cc1,-1.65
Nc1ccccc1C(=O)Cc1ccccc1,6.36
O=C(c1cc(C2CC2)[nH]n1)N1CCN(c2cccc(C(F)(F)F)c2)CC1,-0.155
CCC(C(=O)O)N1C(=O)/C(=C/c2ccccc2)SC1=S (configuration not stated),-2.1
SMILES,Ba CapD inh
Cc1cccc(NC(=O)CSc2cn(Cc3cccc(F)c3)c3ccccc23)c1C,8.63
O=C(Cc1ccccc1)c1ccc(O)cc1,-0.055
CCOC(=O)c1cc2ccccc2cc1O,-0.5
O=C1OC(c2ccccc2)=N/C1=C\C=C\c1ccccc1,-0.44
CSC1=N/C(=C/c2cccs2)C(=O)N1,-4*
Cc1[nH]nc2c1C1(C(=O)Nc3ccc(Br)cc31)C(C#N)=C(N)O2 (configuration not stated),0.065
COC(=O)c1noc(C)c1C(=O)/C=C/N1CCCCC1,8.3
Cc1cc(=O)oc2c1ccc1occ(Nc3ccc(O)cc3)c12,-0.13
O=C(CCSCc1cnn(-c2ccccc2)c1-n1cccc1)NCC1COCCO1 (configuration not stated),-0.155
CC(=O)Oc1ccc(N(C(C)=O)S(=O)(=O)c2ccc3ccccc3c2)cc1,-0.08
COc1ccc(C(=O)CN2C3=NCCCN3c3ccccc32)cc1,0.85
O=C(Nc1ccccc1)c1ccc(Br)cc1,-0.42
CCc1c(C)[nH]c(N)nc1=S,-4.37*
CS(=O)(=O)c1ccc(S(=O)(=O)NCCCN2CCc3ccccc32)cc1,-0.09
N#Cc1c(N)nc2c(c1-c1cccnc1)CCCC2,9.32
O=C(N/N=C/c1cccc(O)c1)C1C(c2ccccc2)C(C(=O)N2CCOCC2)C1c1ccccc1 (configuration not stated),5.79
CCOc1ccc(C=C(C#N)C#N)cc1,-0.18
O=C1OCCN1/N=C/c1ccc([N+](=O)[O-])o1,-0.03
Cc1ccc(-c2[nH]nc3c2C(c2ccc(N4CCOCC4)c([N+](=O)[O-])c2)C(C#N)=C(N)O3)cc1 (configuration not stated),-0.975
CC(CCOC(=O)NNC(=O)/C=C/c1cccc(C(F)(F)F)c1)c1ccccc1 (configuration not stated),1.97
Cc1ccc(S(=O)(=O)N(/C=C2\Sc3ccccc3C2=O)c2ccc([N+](=O)[O-])cc2)cc1,-0.405
O=C(NCCOc1ccccc1Cl)c1ccccc1Br,0.005
COc1ccc([S+]2CCCCC2)cc1,-4.91*
CCCNC(=O)c1cc(-c2ccco2)on1,-4.73*
Cc1ccc(N/N=C2/CCCNC2=O)cc1,-2.66
SMILES,Ba CapD inh
CCN(CC)c1ccc(NC(=O)c2cc(=O)c3ccccc3o2)cc1,-0.49
COc1ccc(C2C(C(=O)N3CCOCC3)CCC(=O)N2c2ccc(OC)cc2)cc1 (configuration not stated),-10.3*
O=C(O)/C=C\C(=O)Nc1ccccc1C(=O)O,5.81
N=C1S/C(=C/c2ccc(-c3ccccc3C(=O)O)o2)C(=O)N1c1nccs1,-2.13
Cc1cc(/C=C2\C(=O)NC(=O)N(c3ccc(Br)cc3)C2=O)c(C)n1-c1cc(C(=O)O)cc(C(=O)O)c1,-0.935
Cc1cc(/C=C2\C(=O)NC(=S)N(c3ccc(Cl)cc3)C2=O)c(C)n1-c1cc(C(=O)O)cc(C(=O)O)c1,-6.24*
O=C1NCCC/C1=N/Nc1ccccc1,-3.88*
Cc1cc(-c2ccc(NC(=O)C3CC3)c(C)c2)ccc1NC(=O)C1CC1,0.355
CS(=O)(=O)c1ccc(C(=O)Nc2ccccc2)cc1,-2.85*
O=C(CSc1ccc(Cl)cc1)NC1Cc2ccccc2C1,-0.45
CSC1=NSC2=NC(=O)/C(=C\c3ccc(-c4ccccc4)o3)C(=N)N12,-0.655
CCOC(=O)c1ccccc1S(N)(=O)=O,0.335
O=C(/C=C/c1ccco1)C1(O)CCCCC1,-5.62*
CCn1nc(C)c(CCNC(=O)c2cc3c(=O)n(Cc4ccc(OC)cc4)ccc3nc2C)c1C,15.1
CC(C)CCn1c(SCC(=O)NC2CCCC2)nc2ccsc2c1=O,-0.42
O=C(CSc1ccccc1C(=O)O)c1cccc([N+](=O)[O-])c1,-0.625
CCOC(=O)C1C(=O)NC(SCC(=O)Nc2c(C)cc(C)cc2C)=C(C#N)C1c1ccccc1OCC (configuration not stated),-0.5
Cc1cccc(/C=C2\Sc3ccc(C(=O)NC(C)C)cc3N(C)C2=O)c1,-0.11
Cc1nn(C(C)(C)C)c(C)c1/C=N/OC(=O)c1cccs1,-0.005
COc1ccc(-n2nc(C(=O)N(C)c3ccccc3)c3c4ccccc4n(C)c3c2=O)cc1,-4.31*
O=C1NC(=S)NC(=O)C1=Cc1ccc(OCc2ccc(C(=O)O)cc2)c(Br)c1,-4.99*
CSC(SC)=C(C#N)C(=O)c1ccccc1Cl,-4.75*
O=C(CCSc1ccc(Cl)cc1)NCc1ccncc1,0.24
CC(C)N=Cc1ccc(-c2ccccc2)cc1,0.555
COc1ccc(C2c3sc(=O)[nH]c3SC3C(=O)N(c4ccccc4)C(=O)C32)cc1 (configuration not stated),1
CC(C)(C)c1cc2nc(C(F)(F)F)cc(N3CCN(C(=O)OCC4CCCCN4Cc4cc5c(cc4Cl)OCO5)CC3)n2n1 (configuration not stated),9.14
C/C(=C\C(=O)c1ccc(C)o1)Nc1ccc(Nc2ccccc2)cc1,-2
CCC1CCCCN1CCCNc1cnnc2c(Cl)cccc12 (configuration not stated),-1.95

# Compound activity from PubChem.
